Source: PubChem BioAssay (National Center for Advancing Translational Sciences (NCATS))
CHX counter: Cycloheximide Counterscreen for Small Molecule Inhibitors of Shiga Toxin; cell reporter, cycloheximide protein synthesis inhibition counterscreen; max response, %; actives 12% (n = 300,000); AID 2314, 2010; in the data active = max response mostly above about 13%, no sharp cut-off; inactive = mostly below about 14%; note: read at 38.3 µM for the half of the compounds with a filed dose
Pf growth 48h: Primary qHTS for delayed death inhibitors of the malarial parasite plastid, 48 hour incubation; P. falciparum luciferase growth in erythrocytes, 48 h; Potency, µM (doses to about 28.7 µM), usual class: inhibitors; actives 5.9% (n = 310,000); AID 504832, 2011
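Cell-based growth assay: transgenic P. falciparum expressing firefly luciferase, cultured in red cells within RPMI 1640 containing 0.5% w/v Albumax, 24 mM bicarbonate and gentamycin. A drop in luciferase activity indicates inhibition.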
Pf growth 96h: Primary qHTS for delayed death inhibitors of the malarial parasite plastid, 96 hour incubation; P. falciparum luciferase reporter growth, 96 h; Potency, µM (top dose mostly 28.7 µM), hits mostly inhibitors; actives 6.9% (n = 320,000); AID 504834, 2011
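Two parasite generations (96 h, 37 C, 5% CO2) of compound exposure in infected erythrocytes (0.05% parasitemia, 2% hematocrit). Luciferase-reporter P. falciparum; decreased luminescence indicates inhibited growth, aimed at apicoplast-acting delayed death.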
Marburg entry inh: qHTS for inhibitors of binding or entry into cells for Marburg Virus | Marburg virus pseudotyped entry inhibition, cell reporter | Potency, µM (series often up to 37.8 µM), actives largely listed as inhibitors | actives 1.8% (n = 300,000); calls by dose curve; tested in HEK293 cells
Lassa entry inh: qHTS for Inhibitors of binding or entry into cells for Lassa Virus. Lassa virus pseudotype entry inhibition, cell reporter. Potency, µM (doses to about 37.9 µM), actives largely listed as inhibitors. AID 540256, 2011. actives 1.2% (n = 300,000); calls by dose curve; tested in HEK293 cells; note: nearly all actives have a fitted effect of over 50% in size
Shiga toxin inh: A qHTS for Small Molecule Inhibitors of Shiga Toxin. Vero cells, Shiga toxin protein synthesis inhibition reporter. inhibition, % at 38.7 µM. actives 9.2% (n = 290,000). AID 2315, 2010; in the data active = inhibition mostly above about 28%, no sharp cut-off; inactive = mostly below about 43%
Hits are given with their value. Sampled rows, rich in hits. Any-hit rate of the full collection: about 19%. Unless noted, calls come from the whole dose curve; as a rule, active = well fitted inhibition curve with a large enough effect; inconclusive = small, poorly fitted or top-dose-only effect, or another doubt; inactive = no such curve, though single readings can be large or run the other way.

Screening COc1ccc(C(Nc2ccccn2)c2c(NC(=O)c3ccco3)sc(C)c2C)cc1 (stereo unspecified) returned CHX counter 29, Pf growth 48h 4.7µM, Pf growth 96h inconclusive, Marburg entry inh inactive, Lassa entry inh inactive and Shiga toxin inh inactive.
For O=C(COc1ccc2ccccc2c1Br)Nc1ncn[nH]1 the results were CHX counter 32, Pf growth 48h inactive, Marburg entry inh inconclusive, Lassa entry inh inconclusive and Shiga toxin inh 76.
`CC(C)C[C@H]1COc2cc(Br)ccc2S(=O)(=O)N1` gave Lassa entry inh inactive.
`N/C(=N\O)c1ccccc1-n1cccc1` gave CHX counter inactive, Pf growth 48h inconclusive, Pf growth 96h inactive, Marburg entry inh inconclusive, Lassa entry inh inactive and Shiga toxin inh inactive.
COCCNC(=S)N/N=C(\C)c1ccccc1F was read as CHX counter inactive, Pf growth 48h inconclusive, Pf growth 96h 9.28µM, Marburg entry inh inactive, Lassa entry inh inactive and Shiga toxin inh inactive.
`O=C(CCSCCC(=O)NCc1ccccc1)NCc1ccccc1` gave CHX counter inactive, Pf growth 96h inconclusive, Marburg entry inh inactive, Lassa entry inh inactive and Shiga toxin inh inactive.
Screening O=C(CSc1nnc(CNC(=O)c2ccc(F)cc2)o1)c1ccccc1 returned CHX counter inactive, Pf growth 48h inactive, Pf growth 96h inconclusive, Marburg entry inh inactive, Lassa entry inh inactive and Shiga toxin inh inactive.
Screening C(=N\Nc1nc(Nc2ccccc2)nc(N2CCOCC2)n1)/c1c[nH]c2ccccc12 returned CHX counter 21, Pf growth 48h inconclusive, Pf growth 96h inconclusive, Marburg entry inh 0.073µM, Lassa entry inh inconclusive and Shiga toxin inh inactive.
CC(=O)Nc1ccc(NC(=O)COc2cc(O)c3c(c2)OC(C)(C)CC3=O)cc1 was read as CHX counter inactive, Pf growth 48h inactive, Pf growth 96h inactive and Shiga toxin inh inactive.
Screening CCCCc1cn(C[C@H]2CC[C@@H]([C@@H]3CC[C@H](Cn4cc(CCCC)nn4)O3)O2)nn1 returned CHX counter inactive, Pf growth 48h inactive, Pf growth 96h inconclusive and Shiga toxin inh inactive.
`CCC(C(=O)N1CCN(c2ncccn2)CC1)c1ccccc1` (stereo unspecified) gave CHX counter 26.1, Pf growth 48h inactive, Pf growth 96h inactive and Shiga toxin inh inactive.
For O=C(CN1CCN(C/C=C/c2ccccc2)CC1)NCc1ccccc1 the results were CHX counter inactive, Pf growth 48h inactive, Pf growth 96h inactive and Shiga toxin inh inactive.
CC(C)c1ccc(NC(=S)N2CCN(C)CC2)cc1 was read as CHX counter 37, Pf growth 48h inactive, Pf growth 96h inactive and Shiga toxin inh 37.
COc1ccc(C2N(c3ccc(Cl)cc3)C(=O)C3CCCN32)cc1 (stereo unspecified) was read as CHX counter inactive, Pf growth 96h inconclusive and Shiga toxin inh inactive.
`O=C(O)c1ccccc1NC(=S)NC(=O)c1cccc2ccccc12` gave CHX counter inactive, Pf growth 48h inactive, Pf growth 96h inactive, Marburg entry inh inactive, Lassa entry inh inactive and Shiga toxin inh inactive.
CC(=O)N1CCCc2cc(S(=O)(=O)N3CCc4ccccc4C3)ccc21 was read as CHX counter inactive, Pf growth 48h inactive, Pf growth 96h inactive, Marburg entry inh inactive, Lassa entry inh inactive and Shiga toxin inh inactive.
Fc1cccc(CN2CCN(C(=S)NCCc3ccccc3)CC2)c1 was read as CHX counter inactive, Pf growth 48h inactive, Pf growth 96h inactive, Marburg entry inh inactive, Lassa entry inh inactive and Shiga toxin inh inactive.
`Cc1ccc(S(=O)(=O)N2CCCc3cc(NS(=O)(=O)c4ccc(F)c(C)c4)ccc32)cc1` gave Lassa entry inh inactive.
